# Assay results reported in PubChem BioAssay (Tox21).
# Inconclusive results are not listed. Values without a mark were called inactive. The source made the active and inactive calls. The call rests on the fitted dose curve; in most records, active means well fitted activation curve with a large enough effect in the repeat runs; inconclusive means weak or mixed curves; inactive means flat fitted curve, though single readings scatter.
# Experiment: A CellTox Green Cytotoxicity Assay to monitor cytotoxicity in HEK293 cells - 16 hour (AID 1224888); further: nearly all actives have a fitted effect of over 35% in size
# Conditions: CellTox Green fluorescence; series mostly up to 76.8 µM; activity change: at the top concentration
# From the text: National Center for Advancing Translational Sciences [NCATS]
# NIH Chemical Genomics Center [NCGC]
# U.S. Environmental Protection Agency [EPA]
# National Institutes of Environmental Health Sciences [NIEHS]
# National Toxicology Program [NTP]
# Cell-based models are critical for drug discovery. Determining the natural cytotoxic effects resulting from test compounds is an essential research activity. A CellTox Green Cytotoxicity Assay to monitor cytotoxicity in real time of continues cell culture during 40 hours of the compound treatment was used to screen Tox21 10K library compounds in Hek293 cells. CellTox Green Cytotoxicity Assay is a nonlytic, homogeneous, biofluorescent method to measure cytotoxicity in cell culture after experimental manipulation. The assay system uses a proprietary asymmetric cyanine dye that is excluded from viable cells but preferentially stains the dead cell's DNA. […] Viable cells produce no appreciable increases in fluorescence. Therefore, the fluorescence signal produced by the binding interaction with dead cell DNA is proportional to cytotoxicity.
# The mixture of Hek293 cell suspension and reagents were dispensed at 600cells/6 ul/well in 1536-well tissue culture treated black solid bottom plates using a Multidrop dispenser. After the assay plates were incubated at a 37 C/5% CO2 incubator for 5 hours, 23 nL of compounds dissolved in DMSO, positive and negative controls was transferred to the assay plate by a pintool work station. The plates were incubated at 37 C for 40 hours. The fluorescence intensity were measured at 0h, 8h, 16h, 24h, 32h and 40h time points using ViewLux plate reader during compound treatment.
# On the % scale 0 is the no-effect control and ±100 the full control effect; potency means the concentration at half of the fitted maximal effect.
SMILES,activity change,Potency
CCOC(=O)Cn1cccc1-c1nc(-c2ccc(OC)cc2)c(-c2ccc(OC)cc2)s1,"2.15% [at 35.3 µM, active compounds read high]",–
CCC(=O)C(=O)CC,-11.6%,–
Clc1ccnc(Cl)n1,8.65%,–
Cc1nc(-c2ccc(Cl)cc2)oc1COC(C)(C)C(=O)O,"-12.1% [at 35.3 µM, active compounds read high]",–
CN(C)c1ccc(C(=C2C=CC(=[N+](C)C)C=C2)c2ccc(N(C)C)cc2)cc1,–,inactive
c1ccc(SSc2ccccc2)cc1,2.09%,–
Nc1nc(N)nc(-c2cc(Cl)ccc2Cl)n1,"1.84% [at 35.3 µM, active compounds read high]",–
CN(C)Cc1cc(C(C)(C)C)c(O)c(C(C)(C)C)c1,-0.227%,–
O=C(O)c1ccc2cc(C(=O)O)ccc2c1,-2.4%,–
[Cu+],-0.613%,–
C1CCC(SSC2CCCCC2)CC1,4.28%,–
O=C1NC(=O)[C@@H]2CC=CC[C@H]12,-2.41%,–
CC(N=C(NC#N)Nc1ccncc1)C(C)(C)C (stereo not given),"-1.67% [at 35.3 µM, active compounds read high]",–
S=C([S-])NCCNC(=S)[S-].S=C([S-])NCCNC(=S)[S-].[Mn+2].[Zn+2],"-5.05% [at 35.3 µM, active compounds read high]",–
CC(C)Cn1cnc2c(N)nc3ccccc3c21,"2.2% [at 15.8 µM, active compounds read high]",–
OC1CCCc2ccccc21 (stereo not given),-8.09%,–
CC[N+](CC)(CC)CCOC(=O)C(C1CCCC1)C1CCCC1,"-0.265% [at 35.3 µM, active compounds read high]",–
COC(=O)c1ccccc1C,-16.3%,–
CCCC[P+](C)(CCCC)CCCC,18.6%,–
CC1(C)CC(O)CC(C)(C)N1,0.0973%,–

SMILES,activity change,Potency
Cc1cc(-n2nc3ccc(Cl)cc3n2)c(O)c(C(C)(C)C)c1,"-3.54% [at 35.3 µM, active compounds read high]",–
CC(CO)Oc1ccccc1 (stereo not given),2.5%,–
OC[C@H]1O[C@H](O[C@H]2O[C@H](CO)[C@@H](O)[C@H](O)[C@H]2O)[C@H](O)[C@@H](O)[C@@H]1O,5.27%,–
CCc1oc2ccccc2c1C(=O)c1cc(I)c(O)c(I)c1,"9.22% [at 35.3 µM, active compounds read high]",–
Cc1ccc(C(=O)O)cc1,-0.0303%,–
O=C(O)c1cc(N=Nc2ccc([N+](=O)[O-])cc2)ccc1O,1.16%,–
CC(C)(C)c1ccc(C(O)CCCN2CCC(C(O)(c3ccccc3)c3ccccc3)CC2)cc1 (stereo not given),–,13.4 µM (active)
Nc1nc(-c2ccccc2)cs1,0.572%,–
CCCCCCCC,-9.05%,–
O=S(=O)(O)c1ccc(N=Nc2c(O)ccc3ccccc23)cc1,-21.8%,–
CC(C)=CCNc1ncnc2c1ncn2[C@@H]1O[C@H](CO)[C@@H](O)[C@H]1O,"-11.4% [at 35.3 µM, active compounds read high]",–
S=c1nccc[nH]1,-12.6%,–
CCn1c2ccccc2c2cc([N+](=O)[O-])ccc21,-2.87%,–
Cc1c(N)cccc1C(F)(F)F,"-2.83% [at 35.3 µM, active compounds read high]",–
O=C(O)c1cccc(C(F)(F)F)c1,-0.681%,–
C[C@@H](O)[C@H](N)C(=O)O,"-2.81% [at 15.8 µM, active compounds read high]",–
COc1cccc2c1C(=O)c1c(O)c3c(c(O)c1C2=O)C[C@@](O)(C(C)=O)C[C@@H]3O[C@H]1C[C@H](N)[C@H](O)[C@H](C)O1,–,39.1 µM (active)
c1cnccn1,-5.56%,–
Nc1ccc(NCCO)c([N+](=O)[O-])c1,-18.6%,–
CCC(=O)OC(=O)CC,9.42%,–
